PubChem BioAssay (NCI)
Compounds without any hit were thinned out: in the full panel of roughly 83,000, 20% have a hit.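 Plates (96-well) were seeded with cells, treated with compound at one concentration, and incubated for 48 hours before percent growth was determined.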 Values without a mark were called inactive. Activity calls are given as the source filed them. How the source made its calls: active means growth percent below 10; inactive means the rest.

Test system: ACHN renal
Test: NCI-60 one-dose screen, 48 h (100 = growth as untreated, 0 = no growth, -100 = all killed)
Details: 10 µM unless noted

SMILES | growth
C=C(C=O)[C@@H]1CC[C@]2(C)[C@H](CC=C3[C@H]4[C@@H](C)[C@H](C)CC[C@]4(C(=O)OC)CC[C@]32C)[C@@]1(C)CCC#N | -71.9% (active)
COc1ccc([C@@H]2c3[nH]c4ccccc4c3C[C@H]3C(=O)N(C4CCN(CC5CCCCC5)CC4)CC(=O)N23)c(OC)c1 | 81.3%
c1ccc(C(c2nc3ncncc3[nH]2)N2CSc3nc4ncncc4n3C2)cc1 (stereo not drawn) | 81.9%
Cc1occc1-c1nc2s/c(=C/c3ccc(-c4cc(C(F)(F)F)ccc4Cl)o3)c(=O)n2n1 | 102%
CNCc1cccc2c1OCCCCCCC(C)(O)CC(C)(C)S(=O)(=O)c1ccc(cc1)-c1cnc(N)c(n1)C(=O)N2 (stereo not drawn) | 10% (active)
CS(=O)(=O)c1ncc(-c2ccccc2)cn1 | 97.3%
CCOC(=O)c1c(N)c(C#N)cn1-c1cc(OC)c(OC)c(OC)c1 | 101%
CCCCCc1ccc(S(=O)(=O)Nc2cc(-c3csc(NC(=O)CN4CCN(C)CC4)n3)ccc2OC)cc1 | 3.55% (active)
Cc1nc2ncc(-c3ccc4ncnc(NCc5ccccc5)c4c3)cc2[nH]1 | 64.9%
C=C(C=O)[C@@H]1CC[C@]2(COC(C)=O)CC[C@]3(C)C(CC[C@@H]4[C@@]5(C)CC[C@H](OC(C)=O)C(C)(C)[C@@H]5CC[C@]43C)[C@@H]12 (stereo partly drawn) | -54.3% (active)
Cc1ccc(S(=O)(=O)N(CC[C@@H]2C[C@H]2c2cc3ccccc3o2)S(=O)(=O)c2ccc(C)cc2)cc1 | 98.2%
COC(=O)c1ccc(NC2=C/C(=N/S(=O)(=O)c3ccc(C(=O)O)cc3)c3ccccc3C2=O)cc1 | -11.2% (active)
O=C(CCn1c[n+](CC(=O)c2ccc(F)cc2)c2ccccc21)Nc1cccc2cccnc12 | 95.7%
CC1(C)CC[C@]2(C(=O)O)CC[C@]3(C)C(=CC[C@@H]4[C@@]5(C)CC/C(=N\OCCC#N)C(C)(C)[C@@H]5CC[C@]43C)[C@@H]2C1 | 100%
COc1ccc([C@@H]2[C@@H](O)C(=O)N2c2cc(OC)c(OC)c(OC)c2)cc1F | 28.4%
CCOC(=O)c1c(Nc2ccccc2)nn2c(-c3ccccc3)ccnc12 | 90.7%
Cc1cc(C)c2sc(=O)n(Cc3nnc(SCCC(=O)O)o3)c2n1 | 103%
C=CCn1c(SCC(=O)Nc2ccc(C(=O)/C=C/c3cccc([N+](=O)[O-])c3)cc2)nnc1-c1c[nH]c2ccccc12 | 91.1%
Cc1ccc(NC(=O)N[C@@H](Cc2cc(F)cc(F)c2)C(=O)NC2C(=O)N3C[C@H](O)C[C@H]3C(=O)N3CCCC[C@H]3C(=O)N[C@@H](CO)C(=O)N3C[C@H](C)C[C@H]3C(=O)O[C@H]2C)c(F)c1 (stereo partly drawn) | 107%

SMILES | growth
C#C[C@]1(O)CC[C@H]2[C@@H]3CC=C4c5sc(-c6ccc7c(c6)OCO7)nc5CC[C@]4(C)[C@H]3CC[C@@]21C | 13%
CCCCCc1ccc(S(=O)(=O)Nc2cccc(-c3csc(NC(=O)CN4CCN(C)CC4)n3)c2)cc1 | 91.8%
CCCn1cnc2c(c1=N)C(c1ccc(F)cc1)c1sc3c(CC)cccc3c1O2 (stereo not drawn) | 18.3%
O=C(NCCn1ccnc1)c1ccc(-c2nc3ccc4[nH]ncc4c3c3c2CCCC3)cc1 | 88.4%
COc1cccc(O)c1/C=C(/C)c1ccc2c(OC)cccc2[o+]1 | 98.9%
NS(=O)(=O)c1ccc(-n2cc(CN3CCCCC3)nn2)cc1 | 107%
O=S(=O)(NCCNc1nccc(-n2cnc3ccccc32)n1)c1ccc(Cl)cc1 | 96.4%
COC(=O)C1(C)CCC[C@]2(C)[C@H]3C[C@H]4C(C(C)C)=C[C@]3(CC[C@@H]12)[C@H]1[C@@H]4[C@@H](OC(=O)c2ccco2)CC[C@@H]1OC(=O)c1ccco1 (stereo partly drawn) | 112%
CCCn1cnc2c(c1=N)C(c1ccc(OC)cc1)c1sc3c(C)cccc3c1O2 (stereo not drawn) | 31.8%
COc1cc(-c2nn(C(C)(C)C)cc2-c2ccnc(NCCCNS(=O)(=O)c3cccc(F)c3)n2)ccc1Cl | 83.4%
CC1(C)CC[C@]2(CN)CC[C@]3(C)C(=CC[C@@H]4[C@@]5(C)CCCNC(C)(C)[C@@H]5CC[C@]43C)[C@H]2C1 | 109%
NC(=O)c1cccc(C#CCNC[C@H]2C[C@@H](n3ccc4c(Cl)ncnc43)[C@H](O)[C@@H]2O)c1 | 106%
NC(N)=Nc1ccc(Oc2cccc(Nc3cccc(C(F)(F)F)c3)c2)cn1 | 37.8%
O=C(CSc1nc2ccccc2c(=O)n1-c1ccccc1)Nc1cccc(C(=O)/C=C/c2ccccc2)c1 | 102%
COc1ccc(/C(N)=N/C(N)=N/c2nc3ccccc3s2)cc1 | 80.8%
Cc1cccc(/C=C/C(=O)Nc2ncc(Cc3cccc(C)c3)s2)c1 | 42.1%
COc1c(N2CC3CCCNC3C2)c(F)cc2c(=O)c(C(=O)N/N=C/c3ccc(Br)cc3)cn(C3CC3)c12 (stereo not drawn) | 89.2%
O=C(c1ccc(O)cc1)[C@@H]1CN[C@@]2(C(=O)Nc3ccccc32)[C@H]1c1ccc(F)cc1 | 94.5%
Nc1nc(Nc2ccccc2SSc2ccccc2Nc2nc(N)nc(-c3ccc4ccccc4c3)n2)nc(-c2ccc3ccccc3c2)n1 | 69.5%
